# About 79,000 compounds went through this panel and 15% of them were active in at least one assay; those are over-represented in the sample as a whole. Activity calls are given as the source filed them. No stated cut-off is given here; in the data, active means growth inhibition above about 70%; inactive means the rest.
# Test: NCI Yeast Anticancer Drug Screen. Data for the mlh1 rad18 strain (AID 175)
# Settings: S. cerevisiae mlh1 rad18 strain growth inhibition, hits give high values; at 50.0 µM unless noted
# Experimental: Growth inhibition of yeast strains with defined genetic alterations is measured as a screen for potential anti-cancer activity. Selected strains with alterations in DNA damage repair or cell cycle control were exposed to compounds and growth inhibition was measured relative to vehicle treated controls. The strain used in this assay is mlh1 rad18
row,SMILES,growth inhibition
1,ClCCCN(CCCCl)c1ccc(C=Nc2cccc(Cl)c2)c(Cl)c1,93.5% (active)
2,CCN(CC)Cc1cc(O)ccc1NCCCNc1ccnc2cc(Cl)ccc12,12.1% (inactive)
3,O=c1[nH]c(/C=C/c2ccccc2)c([N+](=O)[O-])c(=O)[nH]1,16.8% (inactive)
4,CCC(=O)CC(=O)CCC(=O)Nc1ccc(Cl)cc1C,-9.55% (inactive)
5,O=C(c1cccs1)N(C(=S)N1CCN(c2ccccc2)CC1)C1CCCCC1,-10.4% (inactive)
6,N#C/C(=C\c1ccc(Cl)cc1Cl)C(=O)N/N=C/c1ccc(Cl)cc1Cl,23.6% (inactive)
7,Nc1nc(N)c(CCCCc2ccccc2)c(Cc2ccccc2)n1,-7.4% (inactive)
8,O=[N+]([O-])c1cc(F)ccc1S(=O)(=O)c1ccccc1,0.65% (inactive)
9,CCC(C)C(NC(=O)Cc1ccccc1)C(=O)O (stereo not given),5.75% (inactive)
10,CC(=O)OC1CCC2(C)C(CCC3C2C(=O)C(OC(C)=O)C2(C)C3CC3OC4(CCC(C)CO4)C(C)C32)C1 (stereo not given),-6.9% (inactive)
11,CC(N1CCS(=O)(=O)CC1)P(=O)(O)O (stereo not given),2.3% (inactive)
12,CCN(CC(COc1ccc2c(c1)[n+]([O-])nc(N)[n+]2[O-])OC(C)=O)C(C)=O (stereo not given),41.3% (inactive)
13,Cc1c2cc[n+](C)c(C)c2cc2c1[nH]c1ccccc12,37.8% (inactive)
14,O=C(O)CCc1cnc[nH]1,2.3% (inactive)
15,COc1ccc(-c2sc(/N=C/c3ccc(N(C)CCC#N)cc3)c(C#N)c2C)cc1OC,15.3% (inactive)
16,C=CCCC(CCC=C)(C(=O)O)C(=O)O,-36.8% (inactive)
17,O=C(Nc1ccccc1)Nc1ccc([N+](=O)[O-])cc1[N+](=O)[O-],20.6% (inactive)
18,C(=N\N(c1ccccc1)c1ccccc1)/C(c1ccccc1)c1ccccc1,-4.35% (inactive)
19,O=Cc1c[nH]c2ccc(F)cc12,23.4% (inactive)
20,Cc1ccc2[nH]c3c(c2c1)C(=O)CCC3,-1.55% (inactive)

row,SMILES,growth inhibition
1,CS(=O)(=O)c1nc2[nH]cnc(=S)c2[nH]1,-7.1% (inactive)
2,COc1ccc(/C=C(\C(=O)OCC(C)C)c2ccc(OC)c(OC)c2)cc1OC,16.4% (inactive)
3,CCOC(=O)C(Cc1cc(N)c(Oc2ccc(OC)cc2)c(N)c1)NC(C)=O (stereo not given),5.25% (inactive)
4,CN(C)C(=O)OC(Cn1cncn1)(Cn1cncn1)c1ccc(Cl)cc1Cl,-16.8% (inactive)
5,CCN(CC)CCN(CC)C(=S)Nc1ccccc1,12.2% (inactive)
6,CCOC(=O)C(=CN1CCNC1=S)C(=O)OCC,-3.85% (inactive)
7,Cc1cccc(OC(=O)NC2CCCCC2)c1,-13.3% (inactive)
8,CC(C)CC(C(=O)NC1CCCCC1)N1C(=O)c2ccccc2C1=O (stereo not given),20.7% (inactive)
9,O=C1C=CC(=Nc2ccc3c(c2)-c2ccccc2C3)O1,12.1% (inactive)
10,O=C(CCC(=O)Nc1ccc(Cl)c(Cl)c1)Cc1nc2ccccc2o1,1.1% (inactive)
11,NC(=O)Nc1ccccc1-c1ccccc1,7.45% (inactive)
12,C=CCCCCCCCCCCCCCCCC,-9.2% (inactive)
13,CCN(CC)c1ccc2cc(C(=O)NCc3ccccc3)c(=N)oc2c1,7.35% (inactive)
14,CCOC(=N)C1(O)CCCCC1,23.6% (inactive)
15,O=C(O)c1c(-c2nccc3ccccc23)[nH]c(-c2ccccc2)c1S(=O)(=O)O,21.6% (inactive)
16,O=Cc1c2cnc(c1O)CSCc1ccc(cc1)CSC2,23.5% (inactive)
17,CCCCNC(=O)/C(=C\c1ccc(OC)c(OC)c1)NC(=O)c1ccccc1,-21.6% (inactive)
18,CC(C)OC(=O)Nc1cccc(Cl)c1F,8.65% (inactive)
19,CCCCCC=C(c1cc(Cl)c(OC)c(C(N)=O)c1)c1cc(Cl)c(OC)c(C(N)=O)c1,-13.9% (inactive)
20,O=C(OCc1ccccc1)ON1C(=O)C2C3C=CC(C3)C2C1=O (stereo not given),5.05% (inactive)
